The source of these data is PubChem BioAssay (NCATS).

Experiment [1] has as its system HB3. The experiment is described as follows: qHTS profiling for inhibitors of Plasmodium falciparum proliferation (AID 504749). Further: potency means the concentration at half of the fitted maximal effect. The following applies: P. falciparum in erythrocytes, SYBR Green DNA, 72 h; series mostly up to 28.7 µM. A digest of the protocol:
(§1)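 Each compound contacts P. falciparum-infected red blood cells for 72 h at 37 C; lysis buffer (Tris, EDTA, saponin, Triton X, SYBR Green I) is added and fluorescence measured next morning; values normalized to controls.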
Background: In qHTS, concentration-response curves come from the screen itself.

The subject of experiment [2] is ICS. The experiment is described as above. The settings on record: P. falciparum in erythrocytes, SYBR Green DNA, 72 h; series mostly up to 28.7 µM. A digest of the protocol:
as §1

For experiment [3], the system named is JCK. The experiment is described as above. The following applies: P. falciparum in erythrocytes, SYBR Green DNA, 72 h; series mostly up to 28.7 µM. In short, it runs like this:
as §1

Experiment [4] deals with N140. The experiment is described as above. The following applies: P. falciparum in erythrocytes, SYBR Green DNA, 72 h; series mostly up to 28.7 µM. A digest of the protocol:
as §1

Experiment [5] has as its system P93_24. Described as above. The settings on record: P. falciparum in erythrocytes, SYBR Green DNA, 72 h; series mostly up to 28.7 µM. In short, it runs like this: as §1
Experiment [6] deals with P94_40. Described as above. The following applies: P. falciparum in erythrocytes, SYBR Green DNA, 72 h; series mostly up to 28.7 µM. A digest of the protocol: as §1
Experiment [7] deals with PAD. The description is as above. The settings on record: P. falciparum in erythrocytes, SYBR Green DNA, 72 h; series mostly up to 28.7 µM. A digest of the protocol:
as §1

Experiment [8] has as its system PC15. The experiment is described as above. The settings on record: P. falciparum in erythrocytes, SYBR Green DNA, 72 h; series mostly up to 28.7 µM. A digest of the protocol: as §1
The test system of experiment [9] is PC26. The description is as above. The following applies: P. falciparum in erythrocytes, SYBR Green DNA, 72 h; series mostly up to 28.7 µM. A digest of the protocol: as §1
Experiment [10] has as its system PC49. The description is as above. The settings on record: P. falciparum in erythrocytes, SYBR Green DNA, 72 h; series mostly up to 28.7 µM. In short, it runs like this: as §1
Experiment [11] has as its system SC27B. The description is as above. The following applies: P. falciparum in erythrocytes, SYBR Green DNA, 72 h; series mostly up to 28.7 µM. A digest of the protocol:
as §1

Experiment [12] has as its system TAB109. The description is as above. The following applies: P. falciparum in erythrocytes, SYBR Green DNA, 72 h; series mostly up to 28.7 µM. In short, it runs like this:
as §1

Experiment [13] concerns TAB113. The experiment is described as above. The following applies: P. falciparum in erythrocytes, SYBR Green DNA, 72 h; series mostly up to 28.7 µM. A digest of the protocol:
as §1

Experiment [14] has as its system TAB165. The experiment is described as above. The settings on record: P. falciparum in erythrocytes, SYBR Green DNA, 72 h; series mostly up to 28.7 µM. In short, it runs like this:
as §1

In experiment [15] the test system is W2. The experiment is described as above. The following applies: P. falciparum in erythrocytes, SYBR Green DNA, 72 h; series mostly up to 28.7 µM. In short, it runs like this:
as §1

Experiment [16] concerns CRL-7250. The experiment is described as follows: Cytotoxic Profiling of Annotated Libraries Using Quantitative High-Throughput Screening (AID 1296008). On max response: on the % scale 0 is the no-effect control and ±100 the full control effect. The following applies: Five cell lines viability, CellTiter-Glo ATP luminescence, 48-72 h; max response: stronger effect = lower value. A digest of the protocol: (§2)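 Cells exposed to compounds for 48 or 72 hr at 37 degrees Celsius. Viability read as ATP-coupled luminescence with CellTiter-Glo after 10 min at room temperature.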
In general terms: Cellular ATP, detected with luciferase, serves as a proxy for viable cell number.

Experiment [17] deals with HEK293. The experiment is described as above. The following applies: Five cell lines viability, CellTiter-Glo ATP luminescence, 48-72 h; max response: stronger effect = lower value. A digest of the protocol: as §2
Experiment [18] relates to HaCat. The experiment is described as above. The following applies: Five cell lines viability, CellTiter-Glo ATP luminescence, 48-72 h; max response: stronger effect = lower value. In short, it runs like this: as §2
In experiment [19] the test system is KB-3-1. Described as above. The following applies: Five cell lines viability, CellTiter-Glo ATP luminescence, 48-72 h; max response: stronger effect = lower value. A digest of the protocol: as §2
Experiment [20] has as its system NIH3T3. Described as above. The following applies: Five cell lines viability, CellTiter-Glo ATP luminescence, 48-72 h; max response: stronger effect = lower value. In short, it runs like this:
as §2

SMILES strings stand for the structures. “And” between values parts separate entries of the source, which are not always exact repeats. Identical values can stand only once. Results filed as inconclusive are left out. Unmarked numbers belong to inactive results. The source made the active and inactive calls. The call rests on the fitted dose curve; in most records, active means well fitted inhibition curve with a large enough effect; inconclusive means small, poorly fitted or top-dose-only effect; inactive means flat fitted curve, though single readings scatter.
Further: nearly all actives have a fitted effect of over 60% in size.

As to `NCCCCCC(=O)O`, the Potency entry in [1], in [2], in experiment [3], in experiment [4], in experiment [5] and in experiment [6] was “inactive” each time. Moreover, the Potency result in experiment [7], in [8], in experiment [9], in [10], in experiment [11] and in experiment [12] was “inactive” each time. Moreover, the Potency result in experiment [13], in experiment [14] and in experiment [15] was “inactive” in each case. For the same compound, the max response in [16] was -1.72%; in experiment [17] it was -1.96% and 0.967%; in experiment [19], 14.6% and 4.29%; in experiment [20], -2.83% and -5.79%. Also, the result in experiment [16] and in [18] was inactive.
`O=C1N(c2ccccc2)c2ccccc2C1(Cc1ccncc1)Cc1ccncc1`: the Potency result in [1], in experiment [3], in experiment [4], in [5], in experiment [6] and in experiment [7] was “inactive” in each case. The Potency entry in experiment [8], in experiment [9], in experiment [10], in experiment [11], in experiment [12] and in experiment [13] was “inactive” in each case. Also, the Potency entry in [14] and in [15] was “inactive” throughout. Also, the max response in [16] was -6.52% and 2.8%; in [17] it was 2.06%; in experiment [18], 2.97%; in [19], 0.123%; in experiment [20], -1.99% and -3.96%. In addition, the compound was classed as inactive in experiment [17], in experiment [18] and in experiment [19].
For the compound `CCc1cccc2c3c([nH]c12)C(CC)(CC(=O)O)OCC3` (stereo not drawn), the max response in experiment [16] is -0.931%; in [17], 1.01%; in experiment [18], 2.9%; in experiment [19] it was -15.8% and -6.31%; in experiment [20], 3.41% and -0.401%. Besides, the compound was classed as inactive in experiment [17] and in experiment [18].
In the case of `CC(=O)OCC(CCn1cnc2cnc(N)nc21)COC(C)=O`, the Potency entry in [1], in [2], in [3], in experiment [4], in [5] and in [6] was “inactive” each time. Further, the Potency entry in experiment [7], in [8], in experiment [9], in [10], in experiment [11] and in experiment [12] was “inactive” each time. Besides, the Potency result in [13], in experiment [14] and in [15] was “inactive” throughout. Also, the max response in [16] was 3.84%; in experiment [18] it was 1.33% and 3.92%; in [19] it was 12.3% and 3.49%; in experiment [20] it was 3.32%. The result in experiment [16], in experiment [17] and in [20] was inactive.
As for `NC(=O)OCC(COC(N)=O)c1ccccc1`, the Potency entry in experiment [1], in [2], in experiment [3], in [4], in [5] and in [6] was “inactive” in each case. Further, the Potency entry in experiment [7], in experiment [8], in [9], in experiment [10], in experiment [11] and in experiment [12] was “inactive” throughout. Further, the Potency entry in experiment [13] and in experiment [14] was “inactive” throughout. The max response in experiment [16] is 2.98% and -7.95%; in experiment [17] it was -9.25%; in experiment [19], -1.19%; in [20], -0.687%. Besides, the call in experiment [17], in experiment [18] and in experiment [20] was inactive.
Regarding `Cc1ccc(-c2cc(C(F)(F)F)nn2-c2ccc(S(N)(=O)=O)cc2)cc1`, the Potency entry in [1], in experiment [3] and in experiment [10] was “inactive” each time. The Potency was 9.53 µM (active) in [9] and 6.75 µM (active) in experiment [15]. For the same compound, the max response in [16] was -3.61%; in experiment [17], -17.2%; in [18] it was 4.57% and -3.85%; in experiment [19], -4.37% and -12.4%; in experiment [20], 4.24%. Moreover, the outcome in experiment [16], in experiment [18] and in [19] was inactive.
On to `CCOC(=O)C(C)(C)Oc1ccc(Cl)cc1`, for which the Potency result in experiment [1], in experiment [2], in experiment [3], in experiment [4], in experiment [5] and in [6] was “inactive” in each case. Moreover, the Potency result in experiment [7], in [8], in experiment [9], in experiment [10], in experiment [11] and in [12] was “inactive” each time. In addition, the Potency result in experiment [13], in experiment [14] and in [15] was “inactive” in each case. Moreover, the max response in experiment [16] was 2.19% and -5.27%; in [17] it was 4.89%; in experiment [19], 9.24% and 4.33%. Besides, the outcome in experiment [17], in experiment [18] and in experiment [20] was inactive.
Take `O=c1c(O)c(-c2ccc(O)c(O)c2)oc2cc(O)cc(O)c12`: the Potency in experiment [2] is 7.94 µM (active); in experiment [7], 1.78 µM (active); in [14], 7.08 µM (active). The Potency entry in experiment [3], in experiment [4] and in experiment [10] was “inactive” throughout. The max response in experiment [16] is -43%; in experiment [17] it was -3.52% and -1.32%; in experiment [18], -5.77% and -18.7%; in [19], 4.77% and 21.1%; in [20] it was -3.23%. In addition, in experiment [16], the compound was classed as inactive.
On to `N[C@@H](Cc1c[nH]c2ccc(O)cc12)C(=O)O`, for which the Potency entry in [1], in experiment [2], in experiment [3], in [4], in experiment [5] and in experiment [6] was “inactive” each time. In addition, the Potency result in [7], in [8], in experiment [9], in [10], in experiment [11] and in experiment [12] was “inactive” throughout. In addition, the Potency entry in experiment [13], in experiment [14] and in experiment [15] was “inactive” in each case. The max response in experiment [16] is -11.6%; in experiment [17], 2.68%; in experiment [19], 5.77% and -8.69%; in experiment [20], -0.603% and 4.53%. Besides, the compound was called inactive in experiment [16], in [17] and in [18].
Consider `Cn1ccc2cc3c(cc21)CCN3C(=O)Nc1cccnc1`, for which the Potency result in experiment [1] is “inactive”. The Potency in experiment [9] was 13.5 µM (active). The max response in experiment [16] is -6.32%; in experiment [17], -20.9%; in experiment [18], -2.9%; in experiment [19] it was 29.1% and 8.13%; in experiment [20], 0.531%. Moreover, the result in experiment [16], in experiment [17] and in experiment [20] was inactive.
As to `C[C@](N)(Cc1ccc(O)c(O)c1)C(=O)O`, the Potency entry in [1], in experiment [2], in experiment [3], in [4], in experiment [5] and in experiment [6] was “inactive” in each case. For the same compound, the Potency entry in experiment [7], in experiment [8], in experiment [9], in experiment [10], in experiment [11] and in experiment [12] was “inactive” each time. Moreover, the Potency entry in experiment [13], in experiment [14] and in experiment [15] was “inactive” in each case. Besides, the max response is -8.13% and -6.61% in [16]; -6.72% in experiment [17]; -5.55% in experiment [18]; -5.5% and -5.11% in [19]; 4.4% in experiment [20]. Also, the result in [17] and in experiment [18] was inactive.
